Source: paper PMC11574364

molecular target: T1, RBMS3 (Homo sapiens, UniProt Q6XE24); assay: protein domain microarray probed with biotinylated miRNA; Domain array: 20 mM Tris-HCl pH 7.4, 200 mM KCl, 0.2 mM EDTA, 0.05% NP40, 2 ug/ul heparin, overnight 4 C. ORF array: PBS pH 7.0 with RNase inhibitor, 100 ng RNA; high values mean tight binding; conditions: ssRNA
T1 sequence: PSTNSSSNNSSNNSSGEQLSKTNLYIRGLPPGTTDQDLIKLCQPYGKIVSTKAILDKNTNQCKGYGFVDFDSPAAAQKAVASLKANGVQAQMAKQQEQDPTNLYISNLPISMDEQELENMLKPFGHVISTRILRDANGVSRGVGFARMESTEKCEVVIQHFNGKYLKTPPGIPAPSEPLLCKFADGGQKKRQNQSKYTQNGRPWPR

**Q.** With AGAGGUAGUAGGUUGCAUAGUU as the sequence, how does the binding signal read?
**A.** Its binding signal is 410 ± 20.1 fluorescence intensity.

**Q.** How did the binding signal turn out when UGAGGUAGUAGGUUGUAUAGUU was run?
**A.** Its binding signal is 86.8 ± 4.41 fluorescence intensity.

**Q.** Which binding signal does the source give for UAGCUUAUCAGACUGAUGUUGA here?
**A.** Its binding signal is 45.1 ± 0.672 fluorescence intensity.

**Q.** Which binding signal does the source give for CAGUGCAAUGAUGAAAGGGCAU here?
**A.** Its binding signal is 211.2 ± 1.16 fluorescence intensity.

**Q.** For UGAGGUAGUAGGUUGUGUGGUU, which binding signal is on record?
**A.** The binding signal was 564 ± 40.7 fluorescence intensity.

**Q.** Which binding signal does the source give for UGAGGUAGUAGGUUGUAUGGUU here?
**A.** The binding signal was 363 ± 14.3 fluorescence intensity.

molecular target: T2, YTHDC2 (Homo sapiens, UniProt Q9H6S0); assay: as above; conditions: ssRNA
T2 sequence: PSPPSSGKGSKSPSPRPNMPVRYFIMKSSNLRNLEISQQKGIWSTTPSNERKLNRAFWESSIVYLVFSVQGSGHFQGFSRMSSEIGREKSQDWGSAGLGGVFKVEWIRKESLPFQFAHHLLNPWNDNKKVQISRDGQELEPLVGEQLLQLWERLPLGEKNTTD

**Q.** AGAGGUAGUAGGUUGCAUAGUU was tested. Which binding signal did it give?
**A.** Its binding signal is 114 ± 5.32 fluorescence intensity.

**Q.** With UGAGGUAGUAGGUUGUAUAGUU as the sequence, how does the binding signal read?
**A.** The binding signal was 27.7 ± 2.35 fluorescence intensity.

**Q.** How did the binding signal turn out when CAGUGCAAUGAUGAAAGGGCAU was run?
**A.** The binding signal was 65.2 ± 5.22 fluorescence intensity.

**Q.** For UGAGGUAGUAGGUUGUGUGGUU, which binding signal is on record?
**A.** Its binding signal is 156 ± 16.8 fluorescence intensity.

**Q.** How did the binding signal turn out when UGAGGUAGUAGGUUGUAUGGUU was run?
**A.** The binding signal was 143 ± 6.97 fluorescence intensity.

molecular target: VIGILIN(11-14) (Homo sapiens, UniProt Q00341); assay: as above; conditions: ssRNA
Sequence (Q00341 861-1229): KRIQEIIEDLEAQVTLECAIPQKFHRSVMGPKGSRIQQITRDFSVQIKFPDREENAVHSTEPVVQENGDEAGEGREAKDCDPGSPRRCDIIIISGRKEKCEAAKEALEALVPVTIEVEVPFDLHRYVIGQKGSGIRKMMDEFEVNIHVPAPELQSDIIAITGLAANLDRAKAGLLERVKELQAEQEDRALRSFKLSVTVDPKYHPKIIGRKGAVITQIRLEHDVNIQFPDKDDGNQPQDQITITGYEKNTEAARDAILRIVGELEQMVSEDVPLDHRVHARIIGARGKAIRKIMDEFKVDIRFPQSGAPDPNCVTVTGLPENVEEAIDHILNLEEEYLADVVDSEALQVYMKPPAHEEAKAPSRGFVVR

**Q.** AGAGGUAGUAGGUUGCAUAGUU was tested. Which binding signal did it give?
**A.** Its binding signal is 285 ± 6.8 fluorescence intensity.

**Q.** How did the binding signal turn out when UGAGGUAGUAGGUUGUAUAGUU was run?
**A.** The binding signal was 145 ± 5.55 fluorescence intensity.

**Q.** With CAGUGCAAUGAUGAAAGGGCAU as the sequence, how does the binding signal read?
**A.** Its binding signal is 287 ± 28.5 fluorescence intensity.

**Q.** For UGAGGUAGUAGGUUGUGUGGUU, which binding signal is on record?
**A.** Its binding signal is 968 ± 111 fluorescence intensity.

**Q.** UGAGGUAGUAGGUUGUAUGGUU was tested. Which binding signal did it give?
**A.** The binding signal was 911 ± 66.7 fluorescence intensity.

molecular target: T3, RBM20 (Homo sapiens, UniProt Q5T481); assay: as above; conditions: ssRNA
T3 sequence: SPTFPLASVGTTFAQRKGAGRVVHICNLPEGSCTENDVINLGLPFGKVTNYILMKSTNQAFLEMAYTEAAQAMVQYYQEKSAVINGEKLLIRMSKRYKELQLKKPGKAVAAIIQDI

**Q.** For AGAGGUAGUAGGUUGCAUAGUU, which binding signal is on record?
**A.** The binding signal was 39.7 ± 5.85 fluorescence intensity.

**Q.** CAGUGCAAUGAUGAAAGGGCAU was tested. Which binding signal did it give?
**A.** The binding signal was 34.77 ± 0.255 fluorescence intensity.

**Q.** For UGAGGUAGUAGGUUGUGUGGUU, which binding signal is on record?
**A.** The binding signal was 66.7 ± 5.15 fluorescence intensity.

**Q.** For UGAGGUAGUAGGUUGUAUGGUU, which binding signal is on record?
**A.** Its binding signal is 53.6 ± 5.51 fluorescence intensity.

molecular target: SAFB1 (Homo sapiens, UniProt Q15424); assay: as above; conditions: ssRNA
Sequence (Q15424 380-500): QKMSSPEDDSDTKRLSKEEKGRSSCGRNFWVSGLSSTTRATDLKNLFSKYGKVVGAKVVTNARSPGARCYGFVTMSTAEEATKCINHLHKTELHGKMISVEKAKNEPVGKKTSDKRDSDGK

**Q.** With AGAGGUAGUAGGUUGCAUAGUU as the sequence, how does the binding signal read?
**A.** Its binding signal is 280 ± 28.4 fluorescence intensity.

**Q.** Which binding signal does the source give for UGAGGUAGUAGGUUGUAUAGUU here?
**A.** Its binding signal is 94.4 ± 9.54 fluorescence intensity.

**Q.** With UAGCUUAUCAGACUGAUGUUGA as the sequence, how does the binding signal read?
**A.** Its binding signal is 37.5 ± 1.2 fluorescence intensity.

**Q.** CAGUGCAAUGAUGAAAGGGCAU was tested. Which binding signal did it give?
**A.** Its binding signal is 228 ± 31.6 fluorescence intensity.

**Q.** UGAGGUAGUAGGUUGUGUGGUU was tested. Which binding signal did it give?
**A.** The binding signal was 633 ± 29.4 fluorescence intensity.

**Q.** UGAGGUAGUAGGUUGUAUGGUU was tested. Which binding signal did it give?
**A.** The binding signal was 299 ± 26.8 fluorescence intensity.

molecular target: T4, RNPC3(1) (Homo sapiens, UniProt Q96LT9); assay: as above; conditions: ssRNA
T4 sequence: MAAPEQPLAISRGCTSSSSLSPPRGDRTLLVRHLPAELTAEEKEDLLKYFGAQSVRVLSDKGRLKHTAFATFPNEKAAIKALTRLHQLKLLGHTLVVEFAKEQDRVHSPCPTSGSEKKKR

**Q.** How did the binding signal turn out when AGAGGUAGUAGGUUGCAUAGUU was run?
**A.** The binding signal was 201 ± 18.2 fluorescence intensity.

**Q.** UGAGGUAGUAGGUUGUAUAGUU was tested. Which binding signal did it give?
**A.** The binding signal was 38.5 ± 11.8 fluorescence intensity.

**Q.** CAGUGCAAUGAUGAAAGGGCAU was tested. Which binding signal did it give?
**A.** Its binding signal is 61.8 ± 4.94 fluorescence intensity.

**Q.** How did the binding signal turn out when UGAGGUAGUAGGUUGUGUGGUU was run?
**A.** Its binding signal is 391 ± 55.5 fluorescence intensity.

**Q.** UGAGGUAGUAGGUUGUAUGGUU was tested. Which binding signal did it give?
**A.** The binding signal was 192 ± 55.7 fluorescence intensity.
